An excerpt weighted towards active compounds, which were near 4.1% of everything screened.
ssDAF-12 act – S. stercoralis DAF-12 nuclear receptor activators, primary screen, cell-based, luminescence, HEK293, GRIP1 co-expression, lit1-tk-luc | HEK293 ssDAF-12/GRIP1 lit1-tk-luc reporter; % of 3 µM dafachronic acid response | activation, % at 6.8 µM | hit rate 1% among 370,000;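 active means activation above the mean over all tested compounds plus 3 SD, cut at about 0.9% in these data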
DAX1 inh-1 – DAX1 (NR0B1) inhibitors, primary screen, cell-based, HEK293, Gal4-DAX1, luciferase luminescence. hit rate 0.99% among 340,000. inhibition, % at 6.75 µM. HEK293 Gal4-DAX1 luciferase reporter;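 active means inhibition above the mean over all tested compounds plus 3 SD, cut at about 4.2% in these data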;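 further: inhibition shows as a rise in luminescence from relieved DAX1 repression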
Target sequence (P51843 207-470 limits assumed): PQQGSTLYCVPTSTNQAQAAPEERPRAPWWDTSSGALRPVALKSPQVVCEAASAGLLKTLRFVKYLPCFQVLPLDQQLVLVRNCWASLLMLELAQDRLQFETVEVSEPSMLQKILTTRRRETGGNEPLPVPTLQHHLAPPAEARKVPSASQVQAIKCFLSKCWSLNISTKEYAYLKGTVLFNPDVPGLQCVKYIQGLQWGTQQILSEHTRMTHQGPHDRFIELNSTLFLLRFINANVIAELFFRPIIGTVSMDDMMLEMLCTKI
hgDAF12 agonist – H. glycines DAF-12 receptor agonists, primary screen, cell-based, luminescence, HEK293, GAL4 fusion, UAS-luciferase; Nuclear hormone receptor DAF-12 (Heterodera glycines), GAL4 fusion; HEK293 GAL4-hgDAF12 UAS-luciferase reporter, agonist luminescence; normalized to butyrate control; activation, % at 6.8 µM; hit rate 1.8% among 370,000;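 active means activation above a cutoff set at the mean of all screened compounds plus 3 SD, cut at about 10% in these data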
hcDAF12 agonist – H. contortus DAF-12 nuclear receptor activators, primary screen, cell-based, luminescence, HEK293, lit1-tk-luc reporter. HEK293 hcDAF-12 lit1-tk-luc reporter; 0% DMSO, 100% Δ7-dafachronic acid. activation, % at 6.8 µM. hit rate 1.4% among 370,000. AID 652067, 2013;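 active means activation above the mean of all tested compounds plus 3 SD, cut at about 5.5% in these data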
DAX1 inh-2 – DAX1 (NR0B1) inhibitors on StAR promoter, primary screen, cell-based, luminescence, SF-1 (NR5A1), full-length DAX-1; AID 652010, 2013; hit rate 1.1% among 370,000; inhibition, % at 6.8 µM; HEK293T StAR-luciferase reporter, SF-1/DAX-1 repression relief;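 active means inhibition above the mean over all tested compounds plus 3 SD, cut at about 3.6% in these data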;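 further: higher inhibition means more luminescence from relief of DAX-1 repression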
Each line names hits and unclear results; the compound was inactive in the other large screens.

O=C1CC(c2ccc3c(c2)OCO3)Sc2nc3ccccc3n21 (stereo unspecified)	none
CCOC(=O)[C@]12CCCCC/C=C\1N(CCc1ccc(Cl)cc1)C(=O)[C@H]2CC(=O)N1CCCC1	none (no result: DAX1 inh-1)
O=C(N[C@H](Cc1ccccc1)C(=O)NCc1ccccn1)[C@H]1O[C@@H](n2ccc(=O)[nH]c2=O)[C@H](O)[C@@H]1O	none (no result: DAX1 inh-1)
CC1CCN(c2c(NCc3ccc(C(=O)N4c5ccccc5CC4C)cc3)c(=O)c2=O)CC1 (stereo unspecified)	ssDAF-12 act 1.1
COc1ccc2nc(NC(=S)NC(=O)c3ccco3)sc2c1	hgDAF12 agonist 11.1
CS(=O)(=O)c1ccc(Cl)c(NC(=O)CN2CCCC2c2ccc3c(c2)OCCCO3)c1 (stereo unspecified)	hgDAF12 agonist 11
CC(C)(C)OC(=O)N(CCc1ccccc1)Cc1cccc(OCc2cccc(NC(=O)c3ccccc3)c2)c1	DAX1 inh-2 4.1
COc1ccc2c(c1)c(=O)oc1cc(O)ccc12	DAX1 inh-1 4.7
CC(C)NC(=O)N[C@H]1C[C@@H]2O[C@H](CO)CC[C@@H]2O[C@@H]1CCc1ccc(-c2ccc(F)cc2)cc1	none (no result: DAX1 inh-1)
CCOC(=O)CC[C@@]1(C(=O)OCC)C[C@@H](CC(=O)N2CCCC2)C(=O)N2CCCC=C21	none (no result: DAX1 inh-1)
CCOC(=O)N1CCN(C(=O)C[C@H]2C[C@@]3(C(=O)OC)C(=C[C@H](COCc4ccccc4)O[C@@H]3C)N(Cc3ccc(Cl)cc3Cl)C2=O)CC1	none (no result: DAX1 inh-1)
CCC(=O)N=c1sc2cc(F)cc(F)c2n1C	hcDAF12 agonist 6.1
O=C(CSc1cccc[n+]1[O-])Nc1ccc(N2CCOCC2)cc1	none (no result: DAX1 inh-1)
NC(N)=NS(=O)(=O)c1ccc(N/C=C\C(=O)c2ccncc2)cc1	DAX1 inh-1 6.9
Cn1cnc(S(=O)(=O)NCc2cccs2)c1	ssDAF-12 act 1.6
CCN(CC)CCNC(=O)c1ccc(NCN2C(=O)NC(c3ccccc3)(c3ccccc3)C2=O)cc1	none (no result: DAX1 inh-1)
C/C(=N\NC(=O)c1cc(C)[nH]n1)c1ccc(-c2ccccc2)cc1	none
CN(C)CCCN(C(=O)c1cc(-c2cccs2)nc2ccccc12)c1nc2c(F)cccc2s1	DAX1 inh-2 4.1
COc1ccccc1OCc1nc2ccccc2n1C	none
CCN(CC)c1ccc(NC(=O)Nc2ccc(C(C)=O)cc2)cc1	none
O=C(CSc1nccc(=O)[nH]1)c1cc2ccccc2o1	ssDAF-12 act 1.3, hgDAF12 agonist 11.3
c1cncc(CNc2nc(-c3cccnc3)nc3ccccc23)c1	none
CCOC(=O)C(Nc1ccc2ccccc2c1)C(=O)OCC	hcDAF12 agonist 5.7
Cn1c(SCC(=O)NCCc2ccccc2)ncc(C(=O)Nc2ccc(F)cc2)c1=O	ssDAF-12 act 0.9
CCC(=O)N1CCc2cc(Br)c(S(=O)(=O)N3CCC(C(=O)NC(C)(C)C)CC3)cc21	none (no result: DAX1 inh-1)
O=C(NCC1CCCCC1)c1cc2ccccc2cc1O	none
COc1ccc(C(=O)OCCN2CCN(C3CN(Cc4cn(Cc5cccc(F)c5)nn4)S(=O)(=O)C3)CC2)cc1OC (stereo unspecified)	none (no result: DAX1 inh-1)
COc1ccc(-c2noc(C3CCCN(C(=O)N[C@@H]4C[C@H]4c4ccccc4)C3)n2)cc1 (stereo partly specified)	none (no result: DAX1 inh-1)
O=C(CC(=O)Nc1ccccc1)Nc1ccccc1	DAX1 inh-1 4.3
O=C(Nc1nc(-c2ccccc2)c(C(=O)c2ccccc2)s1)c1ccc(S(=O)(=O)N2CCCCC2)cc1	hcDAF12 agonist 6.5
CC(CCN1CCC(C(O)(c2ccccc2)c2ccccc2)CC1)Oc1cc(F)cc(F)c1 (stereo unspecified)	none (no result: DAX1 inh-1)
Clc1cccc2sc(N3CCCC3)nc12	none
Cc1cc(C(=O)NNc2ccc(F)cc2F)no1	DAX1 inh-1 7.6
Cc1nc2ccc(C(=O)N3CCN(C(=O)OCc4ccccc4)CC3)cc2n1C1CCCC1	none (no result: DAX1 inh-1)
COC(=O)C1=C(C)N(Cc2ccc(C(F)(F)F)cc2)C(=NCc2ccccc2C(F)(F)F)NC1c1cccc(Cl)c1 (stereo unspecified)	none (no result: DAX1 inh-1)
CCN(CC)c1ccc(/C=N/NC(=O)c2nnn(-c3nonc3N)c2CN(C)C2CCCCC2)cc1	none
O=C(Cc1ccc(Cl)cc1)Nc1ccc(SC(F)F)cc1	hgDAF12 agonist 11
O=C(Cn1cnc2ccccc2c1=O)c1ccccc1	none
O=C(c1ccc([N+](=O)[O-])cc1)N1CCOCC1	ssDAF-12 act 8.9
COC(=O)[C@]12C[C@H](CC(=O)N3CCSCC3)C(=O)N(Cc3ccc(Cl)cc3Cl)C1=C[C@H](C(C)C)O[C@@H]2C1CC1	none (no result: DAX1 inh-1)
Cc1cc(NC(=O)CSc2nnc(C)n2-c2ccccc2C)no1	DAX1 inh-1 4.2
COc1ccccc1CCC(=O)OCC(=O)NC1CCCC1	DAX1 inh-2 3.7
COc1ccc(Cn2cc(COC(=O)NCCc3c[nH]c4ccccc34)nn2)cc1	none (no result: DAX1 inh-1)
COC(=O)c1cc2c(c3c4cc(OC)ccc4n(C(=O)c4ccccc4)c13)C(=O)N(C1CCCCC1)C2	none (no result: DAX1 inh-1)
O=c1c2cc(N3CCOCC3)ccc2[nH]c(=S)n1CC1CCCO1 (stereo unspecified)	ssDAF-12 act 0.9
Nc1ccc(Cl)c[n+]1Cc1cccc2cccnc12	hcDAF12 agonist 5.8
COC(=O)[C@H](N[C@H](/C=C/c1ccccc1)[C@@H](O)Cc1ccccc1)c1ccccc1	none (no result: DAX1 inh-1)
O=C(Nc1nnc(-c2ccccc2F)s1)c1cccnc1	DAX1 inh-1 5.1
COc1cc(C)ccc1OCC(=O)NC1CCCCCC1	DAX1 inh-2 4.3
COc1ccc2c(c1)CC/C(=C\c1ccc(C)o1)C2=O	DAX1 inh-1 4.9
CC(C)NC(=O)C1C(c2ccccc2)=Nc2ccccc2N1C(=O)c1ccc(C(F)(F)F)cc1 (stereo unspecified)	ssDAF-12 act 2.3 (no result: DAX1 inh-1)
C[C@@H]1COc2cccc(N3CCSCC3)c2S(=O)(=O)N1	none (no result: DAX1 inh-1)
CN1CC=C(c2ccc(C(F)(F)F)cc2)N(c2ccc(Br)cc2)C1=O	none (no result: DAX1 inh-1)
O=C1CCc2cc(S(=O)(=O)NC(Cc3ccccc3)C(=O)NCCC3=CCCCC3)ccc2N1 (stereo unspecified)	DAX1 inh-1 4.3
O=[N+]([O-])c1ccccc1/C=N/Nc1nccnc1Cl	none
CC1=CC(C)(C)N=C(NC#N)N1	ssDAF-12 act 1.0
Cn1cnnc1SCC(=O)NCc1ccccc1	hgDAF12 agonist 11.6
O=C(Cn1cnc2ccccc2c1=O)c1ccc(Br)cc1	hgDAF12 agonist 12
C=CCn1c(C)nc2c(sc3nc4c(cc32)COC(C)(C)C4)c1=O	DAX1 inh-1 4.7, hgDAF12 agonist 13
Cn1c(=NC(=O)c2ccccc2[N+](=O)[O-])sc2cccc(F)c21	hgDAF12 agonist 13.2
O=C(Nc1c[nH]c(=O)[nH]c1=O)c1ccccc1Br	DAX1 inh-1 6.4
CCCc1nn(C)c(C(N)=O)c1[N+](=O)[O-]	ssDAF-12 act 1.0
CCCCCCCCN1CCS(=O)(=O)N(Cc2ccccc2)C(C(=O)OC)C1 (stereo unspecified)	none (no result: DAX1 inh-1)
Cc1ccc(S(=O)(=O)N2CCCC2c2cccc3[nH]cc(C)c23)cc1 (stereo unspecified)	none (no result: DAX1 inh-1)
C[C@@H]1ON(C)[C@H]2C[C@H]3c4[nH]c5cccc(-c6ccc7c(c6)OCO7)c5c4CCN3C(=O)[C@@H]12	none (no result: DAX1 inh-1)
O=C(COC(=O)c1cccc(Cl)c1)Nc1cccc(S(=O)(=O)NC2=NCCC2)c1	none

Screening results (PubChem)
